Structures can show the parent of a compound that is named as a salt.
Key:
Assay in all cases: thermal shift delta Tm vs DMSO control; higher = stronger stabilization (binding)
Settings in all cases: 12.5 µM; protein concentration 2 µM
LOC_OS01G57100-cb003 = tested on: LOC_OS01G57100-cb003
How it was run: (§1)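 Purified, E. coli-expressed rice kinase domain constructs were tested by differential scanning fluorimetry in 96-well plates: 19.5 μl of 2 μM kinase in 100 mM potassium phosphate pH 7.5, 150 mM NaCl, 10% glycerol, 5 × SYPRO Orange, plus compound in DMSO. Fluorescence was read from 25°C to 95°C at 0.05°C/s. Melting temperatures came from Boltzmann fits, and the shift is the triplicate mean relative to protein with DMSO alone.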

LOC_OS01G60330-cb001 = tested on: LOC_OS01G60330-cb001
How it was run: as §1

LOC_OS01G60700-cb002 = tested on: LOC_OS01G60700-cb002
How it was run: as §1

LOC_OS01G63280-cb003 = tested on: LOC_OS01G63280-cb003
How it was run: as §1

LOC_OS01G67340-cb003 = tested on: LOC_OS01G67340-cb003
How it was run: as §1

LOC_OS01G70970-cb002 = tested on: LOC_OS01G70970-cb002
How it was run: as §1

LOC_OS02G07810-cb001 = tested on: LOC_OS02G07810-cb001
How it was run: as §1

LOC_OS02G08530-cb003 = tested on: LOC_OS02G08530-cb003
How it was run: as §1

LOC_OS02G14120-cb001 = tested on: LOC_OS02G14120-cb001
How it was run: as §1

LOC_OS02G17970-cb001 = tested on: LOC_OS02G17970-cb001
How it was run: as §1

LOC_OS02G45750-cb003 = tested on: LOC_OS02G45750-cb003
How it was run: as §1

LOC_OS02G54510-cb004 = tested on: LOC_OS02G54510-cb004
How it was run: as §1

LOC_OS03G04050-cb001 = tested on: LOC_OS03G04050-cb001
How it was run: as §1

LOC_OS03G12390-cb001 = tested on: LOC_OS03G12390-cb001
How it was run: as §1

LOC_OS03G27990-cb004 = tested on: LOC_OS03G27990-cb004
How it was run: as §1

LOC_OS03G50450-cb001 = tested on: LOC_OS03G50450-cb001
How it was run: as §1

LOC_OS03G50810-cb003 = tested on: LOC_OS03G50810-cb003
How it was run: as §1

LOC_OS04G35114-cb001 = tested on: LOC_OS04G35114-cb001
How it was run: as §1

LOC_OS04G38480-cb003 = tested on: T1, LOC_OS04G38480-cb003
T1 sequence (whole entry): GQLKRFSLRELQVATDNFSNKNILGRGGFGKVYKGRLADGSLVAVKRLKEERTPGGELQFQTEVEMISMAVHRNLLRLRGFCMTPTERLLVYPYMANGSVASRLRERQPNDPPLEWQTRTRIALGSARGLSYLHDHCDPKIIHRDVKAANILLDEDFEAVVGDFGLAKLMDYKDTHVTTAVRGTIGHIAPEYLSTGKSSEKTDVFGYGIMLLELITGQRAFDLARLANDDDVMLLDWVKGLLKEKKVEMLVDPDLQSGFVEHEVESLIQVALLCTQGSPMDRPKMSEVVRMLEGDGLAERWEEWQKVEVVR
How it was run: as §1

LOC_OS04G41100-cb001 = tested on: T2, LOC_OS04G41100-cb001
T2 sequence (whole entry): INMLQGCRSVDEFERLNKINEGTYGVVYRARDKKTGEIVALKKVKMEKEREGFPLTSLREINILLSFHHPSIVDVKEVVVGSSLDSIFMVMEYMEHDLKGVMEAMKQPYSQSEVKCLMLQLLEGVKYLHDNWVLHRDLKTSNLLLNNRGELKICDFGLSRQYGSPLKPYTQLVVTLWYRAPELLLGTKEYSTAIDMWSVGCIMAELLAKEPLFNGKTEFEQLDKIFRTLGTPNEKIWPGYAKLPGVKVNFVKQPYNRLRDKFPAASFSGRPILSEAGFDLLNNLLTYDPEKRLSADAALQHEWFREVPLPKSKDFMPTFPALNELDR
How it was run: as §1

| Compound | thermal shift delta Tm (LOC_OS01G57100-cb003) [°C] | thermal shift delta Tm (LOC_OS01G60330-cb001) [°C] | thermal shift delta Tm (LOC_OS01G60700-cb002) [°C] | thermal shift delta Tm (LOC_OS01G63280-cb003) [°C] | thermal shift delta Tm (LOC_OS01G67340-cb003) [°C] | thermal shift delta Tm (LOC_OS01G70970-cb002) [°C] | thermal shift delta Tm (LOC_OS02G07810-cb001) [°C] | thermal shift delta Tm (LOC_OS02G08530-cb003) [°C] | thermal shift delta Tm (LOC_OS02G14120-cb001) [°C] | thermal shift delta Tm (LOC_OS02G17970-cb001) [°C] | thermal shift delta Tm (LOC_OS02G45750-cb003) [°C] | thermal shift delta Tm (LOC_OS02G54510-cb004) [°C] | thermal shift delta Tm (LOC_OS03G04050-cb001) [°C] | thermal shift delta Tm (LOC_OS03G12390-cb001) [°C] | thermal shift delta Tm (LOC_OS03G27990-cb004) [°C] | thermal shift delta Tm (LOC_OS03G50450-cb001) [°C] | thermal shift delta Tm (LOC_OS03G50810-cb003) [°C] | thermal shift delta Tm (LOC_OS04G35114-cb001) [°C] | thermal shift delta Tm (LOC_OS04G38480-cb003) [°C] | thermal shift delta Tm (LOC_OS04G41100-cb001) [°C] |
| --- | --- | --- | --- | --- | --- | --- | --- | --- | --- | --- | --- | --- | --- | --- | --- | --- | --- | --- | --- | --- |
| C[C@@H]1COC(Nc2ccc3ncnc(Nc4ccc(OCc5nccs5)c(Cl)c4)c3c2)=N1 [Varlitinib] | 1.92 | 1.09 | 1.53 | 1.44 | 0.64 | 0.88 | 0.94 | 0.76 | 0.74 | 1.04 | 1.53 | 0.27 | 0.48 | 0.13 | 0.32 | 0.46 | 0.41 | 1.59 | 1.56 | 0.59 |
| CC(C)NC(=O)COc1cccc(-c2nc(Nc3ccc4[nH]ncc4c3)c3ccccc3n2)c1 | 1.14 | 12.3 | 0.68 | 0.55 | 0.91 | 0.76 | 1.23 | 1.03 | 2.71 | 1.76 | 1.3 | 0.55 | 0.76 | -0.25 | 0.71 | 0.77 | 0.84 | 1.5 | 1.83 | 0.68 |
| N=C(N)NC(=N)NCCc1ccccc1 [Phenformin HCl] | 2.51 | 0.5 | 0.54 | 0.18 | -0.23 | 0.29 | 0.75 | -0.63 | 1.22 | 0.39 | 0.17 | -0.29 | 0.17 | -0.23 | 0.15 | 0.26 | 0.78 | -0.12 | 0.97 | -0.08 |
| S=C(NCc1ccc2c(c1)OCO2)N1CCN(c2ncnc3c2oc2ccccc23)CC1 [Amuvatinib (MP-470)] | 1.62 | 1.4 | 1.01 | 0.5 | 0.84 | 0.42 | 1.04 | 1.09 | 0.42 | 1.14 | 0.86 | -2.11 | 0.55 | 0.66 | 0.56 | 0.69 | 0.68 | -0.04 | 0.39 | 0.47 |
| c1ccc(-c2[nH]ncc2-c2ccnc3ccccc23)nc1 | 0.37 | -0.07 | 0.62 | -0.05 | 0.51 | -0.04 | 0.95 | 0.29 | 2.26 | 0.56 | 0.48 | 0.4 | 0.67 | 0.41 | 0.25 | 0.76 | 0.28 | 0.25 | 2.34 | 0.99 |
| Cn1ncc(Cl)c1-c1cc(C(=O)N[C@H](CN)Cc2ccc(F)c(F)c2)oc1Cl | 1.78 | 0.8 | 1.33 | 0.28 | 0.45 | 0.03 | 0.82 | 0.49 | 0.41 | 1.67 | 1.04 | -0.14 | 0.46 | 1.31 | 0.14 | 0.74 | 0.51 | 0.52 | 1.58 | 0.63 |
| Cc1c(NC(=O)OC[C@@H]2COCCN2)cn2ncnc(Nc3ccc4c(cnn4Cc4cccc(F)c4)c3)c12 | 0.24 | 1.47 | 1.55 | 0.59 | -0.1 | 0.39 | 0.88 | 0.86 | 0.51 | 0.42 | 0.67 | 0.27 | 0.42 | 0.69 | 0.14 | 0.45 | 0.15 | 1.04 | 1.85 | 0.82 |
| CNC(=O)c1ccccc1Sc1ccc2c(/C=C/c3ccccn3)n[nH]c2c1 [Axitinib] | 0.01 | 1.21 | 1.17 | 0.65 | -0.05 | 0.68 | 0.49 | 0.53 | 3.54 | -0.24 | 4.92 | 0.12 | 0.3 | 0.31 | 0.01 | 0.21 | 0.35 | 2.98 | 0.63 | 0.65 |
| C=CC(=O)Nc1cccc(Nc2nc(Nc3ccc(NC4CN(CCF)C4)cc3OC)ncc2C(F)(F)F)c1 | 0.4 | 0.07 | 0.83 | 0.2 | -0.31 | 0.87 | 0.93 | 3.91 | 1.12 | 0.41 | 0.83 | 0.67 | 0.56 | 8.48 | 0.5 | 0.39 | 1.26 | 0.98 | 0.06 | 0.29 |
| COc1cc(OC)c(/C=C/S(=O)(=O)Cc2ccc(OC)c(NCC(=O)O)c2)c(OC)c1 | 0.72 | 0.72 | 1.27 | 0.67 | -0.23 | -0.1 | 1.48 | 0.79 | 0.49 | 0.94 | 0.52 | 0.14 | 0.35 | 0.36 | 0.04 | 0.44 | 0.25 | 0.47 | 1.33 | 0.67 |
| Cc1ccc(-n2nc(C(C)(C)C)cc2NC(=O)NCc2cc(F)ccc2Oc2ccc3c(cnn3CCO)c2)cc1 [Pexmetinib (ARRY-614)] | 1.23 | 2 | 0.83 | 6.58 | 0.87 | 0.6 | 0.69 | 0.78 | 4.57 | 1.52 | 0.81 | 2.56 | 0.65 | 1.05 | 0.31 | 0.02 | 0.36 | 0.41 | 1.51 | 1.43 |
| CC(C)NC[C@@H](C(=O)N1CCN(c2ncnc3c2[C@H](C)C[C@H]3O)CC1)c1ccc(Cl)cc1 [Ipatasertib (GDC-0068)] | 0.44 | 0.84 | 1.12 | 0.25 | 0.25 | 0.4 | 0.82 | 0.31 | -0.01 | 0.06 | 0.72 | 0.15 | 0.65 | -0.37 | 0.47 | 1.15 | 0.45 | 0.7 | 1.01 | 0.07 |
